# Shown are actives, neighbours in structure and some others; about 2.2% of the full set was active somewhere.
# PfHsp90 yeast 2: growth inhibition of PfHsp90-expressing yeast, primary screen, antimalarial PfHsp90 inhibitor project, S. cerevisiae, BacTiter-Glo luminescence, single point, set 2 | BacTiter-Glo ATP, 48 h; yeast lacking PDR1 and PDR3 efflux regulators | inhibition, % at 9.4 µM | 0.32% of 310,000 active | AID 504621, 2011;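 active means every replicate shows inhibition above about 80%, whatever the replicate mean, limit read from the data; inconclusive means mean inhibition reaches the set limit but some replicate falls short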;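 further: 0% = DMSO neutral controls and 100% = 20 µM radicicol positive controls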
# Shn3 inh set2: reduction of Shn3 3'UTR firefly luciferase signal, primary screen, Schnurri-3 inhibitor project, cell-based, Clone20 osteoblasts, set 2 | Clone20 osteoblast Shn3 3'UTR firefly luciferase, 24 h | inhibition, % at 12.5 µM | 0.52% of 360,000 active;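 active means mean inhibition of at least 75% with every replicate also reaching 75%; inconclusive means mean inhibition at least 75% but some replicate below; inactive means mean inhibition below 75%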;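 further: 0% = median of neutral control wells and 100% = pilot-screen positive control compound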
# Beta apoptosis: inhibitors of cytokine-induced beta cell apoptosis, primary screen, luminescence. INS-1E cytokine-induced death, ATP luminescence, 48 h; percent of positive-control rescue, neutral wells zero. protection from apoptosis, % (no concentration beside the values). 0.8% of 300,000 active. AID 435005, 2010;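 active means Every replicate reaches about 75%, or at least half do and their mean reaches it too, limit read from the data; inconclusive means At least half of replicates reach the limit but their mean does not; inactive means Under half of replicates reach the limit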;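 further: 0% = cytokine-treated negative control wells and 100% = positive control rescue; higher means more ATP so stronger rescue from cytokine killing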
# CSC inhib: cancer stem cell viability inhibitors, primary screen, luminescence; inhibition, % at 7.5 µM; 1.1% of 300,000 active; cancer stem cell-like cells viability; AID 2717, 2010; in the data active means inhibition above about 75%; inconclusive means no clear call, values can overlap the other calls; tested in HMLE shEcad cells
# Calb FLC: C. albicans growth inhibition with fluconazole, primary screen, CaCi-2 strain, Alamar Blue fluorescence. growth inhibition, % (no concentration beside the values). 0.57% of 300,000 active. C. albicans CaCi-2 (fluconazole-resistant clinical isolate) + fluconazole, 48 h;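 active means growth inhibition above about 58% in most replicates, limit read from the data, passing the limit was not always enough; inconclusive means exactly half the replicates above a set limit; inactive means most replicates below a set limit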;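 further: all wells also contain fluconazole at 8 µg/ml as a sub-toxic cotreatment; 0% = median of DMSO wells and 100% = median of geldanamycin control wells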
# Starred values were filed as active, the others as inactive; ? = inconclusive; . = no result given.
SMILES,PfHsp90 yeast 2,Shn3 inh set2,Beta apoptosis,CSC inhib,Calb FLC
Cc1oc2c(c1C(=O)N1CCC(C)CC1)C(=O)c1ccccc1C2=O,.,.,110*,?,-5
COc1ccc(Nc2nc(-c3cccs3)nc3ccccc23)cc1S(=O)(=O)N1CCOCC1,-21,43,29,38,-3
CCn1nnc(NC(=O)COc2ccc([N+](=O)[O-])cc2)n1,-75,-19,-3,-10,-4
CC(C)(C)c1nn(-c2ccccc2)c2[nH]c(=O)c(CNc3ccc4c(c3)OCCO4)cc12,121*,13,-19,54,4
CNC(=O)N(O)C1N(/N=C/c2c(F)cccc2Cl)C(=S)SC1(C)C (configuration not stated),-3,5,1,4,9
COc1ccc(N=CC2=C(Nc3ccc(OC)cc3)c3c(C)nn(-c4ccccn4)c3CC2)cc1,.,.,110*,.,.
Nc1nc(-c2ccccn2)nc(N)c1Cc1ccc(Cl)cc1Cl,16,81,96*,-10,24
Cc1cccnc1Nc1nc(-c2ccc(O)cc2O)cs1,-20,-59,-8,29,-9
Nc1ccc(-c2cc(-c3cccc(N)c3)nc(-c3ccccc3)n2)cc1,16,-8,-9,84*,-11
O=C(C#Cc1ccccc1)Nc1cccc(F)c1,-37,-106,97*,114*,-1
CN(C)CCNC(=O)c1cc2c(s1)-c1ccc(Cl)cc1SC2,1,17,-9,102*,4
CCCCNc1nc(N)nc(-c2cc(Cl)ccc2O)n1,104*,-80,-13,.,61
Cc1ccc(NC(=O)COC(=O)c2ccc(-n3cccn3)cc2)cc1C,.,-17,.,.,.
COc1ccc(CCNC(=O)c2ccc(NS(=O)(=O)c3ccc4[nH]c(=O)[nH]c4c3)cc2)cc1,-18,-35,2,-9,-21
O=S(=O)(Nc1cc2nc3ccccc3nc2n1Cc1ccccc1)c1ccc(Cl)cc1,-11,23,3,112*,25
CCOC(=O)c1nc(NNC(=O)c2ccc([N+](=O)[O-])cc2)sc1C,-2,31,103*,65,116*
CC(C)(C)OC(=O)N[C@@H](Cc1ccccc1)c1nnc(SCC(N)=O)o1,-29,9,-2,-4,11
CC[C@@H](C(=O)[C@@H](C)[C@@H](O)[C@H](C)[C@@H]1O[C@@H]([C@@H](CC)C(=O)O)CC[C@@H]1C)[C@H]1O[C@]2(C=C[C@@H](O)[C@]3(CC[C@@](C)([C@H]4CC[C@](O)(CC)[C@H](C)O4)O3)O2)[C@H](C)C[C@@H]1C,-79,82,.,.,.
O=C1NC(=S)/C(=C\c2ccc(-c3ccccc3Cl)o2)S1,4,4,-1,118*,-7
CN(C)c1ccc(/C=C(\Cl)c2nc3ccccc3s2)cc1,20,24,4,92*,.
O=C(COc1cccc(C(F)(F)F)c1)N1CCN(c2ccccc2O)CC1,-20,14,-9,-10,0
Cn1c(COc2ccccc2O)[n+](C)c2ccccc21,-14,-13,-1,2,15
O=c1ccc(-c2ccccc2)no1,7,-7,.,-12,-5
c1ccc(CN2C3=NCCN3c3ccccc32)cc1,22,-30,-9,13,-6
O=C(Nc1ccn(Cc2c(F)c(F)cc(F)c2F)n1)c1ccc(COc2ccccc2Cl)cc1,7,18,0,14,18
SMILES,PfHsp90 yeast 2,Shn3 inh set2,Beta apoptosis,CSC inhib,Calb FLC
CCOC(=O)c1c2c(n(C)c1C)C(=O)C(=O)c1ccc(Br)cc1-2,.,94*,57,121*,-33
Cc1cc(C)nc(OC(=O)c2ccc(Cl)cc2Cl)n1,.,.,85*,-10,-4
COc1ccc(-n2c(O)c(/C=N/Nc3nc(C)cc(C)n3)c3ccccc3c2=O)cc1OC,-10,91*,24,4,28
COc1c(CC=C(C)C)cc(C2CC(=O)c3c(O)cc(O)cc3O2)cc1CC=C(C)C (configuration not stated),-16,90*,108*,100*,-7
CN1CCN(C(=O)CCCN2C(=O)/C(=C/c3ccccc3)SC2=S)CC1,-9,-102,-47,40,13
CCCSc1cc(NCCOC(=O)CCC)c([N+](=O)[O-])c2nonc12,6,4,-12,-6,-10
COC(=O)c1ccc(OC(=O)C23CCC(C)(C(=O)O2)C3(C)C)cc1 (configuration not stated),21,-2,-9,-17,5
O=C(/C(=C/c1ccc(Cl)cc1)c1nc2ccccc2[nH]1)c1ccccc1,98*,?,104*,58,0
CCOc1ccc(N(CC(=O)N2CCOCC2)S(=O)(=O)c2ccc(Cl)cc2)cc1,-45,1,-2,-11,1
C/C(Cl)=C\Cn1c(N2CCCC2)nc2c1c(=O)n(C)c(=O)n2C,-4,15,8,0,1
O=S(=O)(NCc1ccccc1)c1ccc(Cl)cc1,-27,9,-1,.,-5
CC(=O)Nc1ccc(S[C@@H](CCN2CC[C@H](C(C)(C)C)CCC2=O)c2ccccc2)cc1,8,25,-7,-2,.
COc1ccc(-c2ccc(N(C)C)cc2)cc1[C@H]1[C@@H]2C=CCC[C@@]2(C)C(=O)N1Cc1ccccc1,.,14,4,49,3
COc1cc(OC)cc(-c2c(-c3cccs3)c3cc(-c4ccc(N(C)C)nc4)ccc3n2C)c1,29,-1,9,86*,.
Oc1ccc(/C=N/Nc2nccnc2Cl)c(O)c1,-7,?,75*,95*,42
Cc1cccc(C(=O)NNC2=C(C(=O)C(F)(F)F)CCC2)c1O,8,26,49,110*,105*
Cn1cc(CC(=O)NCc2ccc(F)cc2)c2ccccc21,0,-19,-9,-1,12
COc1cccc(-c2sc3ccc(OC)cc3c2-c2ccc(O)cc2)c1,1,-6,4,129*,.
CC1CCCN(S(=O)(=O)c2ccc(NC(=O)c3cccc(-n4cnnn4)c3)cc2)C1 (configuration not stated),-30,38,8,-3,1
CN(C(=O)CSc1cc(C(=O)c2nccn2C)c2ccccc2n1)c1ccccc1,5,.,106*,.,4
Cc1nc2ccc(NS(=O)(=O)c3ccc4c(c3)OCCO4)cc2s1,11,84,123*,8,-3
CC(=O)Nc1ccc(CNc2nc3cc(-c4ccc(F)cc4)sc3c(=O)n2C)cc1,.,-32,.,.,.
CCN(CCO)C1CC(=O)N(c2ccccc2C)C1=O (configuration not stated),124*,7,-10,0,-11
COc1cc2ccccc2cc1C(=O)N(CCN(C)C)c1nc2ccc(Br)cc2s1,10,-20,-3,47,102*
Cc1ccc(-n2c(-c3ccccc3)c[n+]3c2CCc2ccccc2-3)c(C)c1,.,?,130*,28,102*
CCc1c(O)nc(SCC(=O)Nc2ccccc2)n(-c2ccccc2)c1=O,-33,96*,-4,-11,0

# Source: PubChem BioAssay (Broad Institute)
